# Source: PubChem (National Center for Advancing Translational Sciences (NCATS))
# The sample as a whole holds a higher share of hits than the screen did.
# CHX counter – counter-screen hit for Shiga toxin inhibitors, cycloheximide. cell reporter, cycloheximide protein synthesis inhibition counterscreen. max response, %. 300,000 compounds, 12% hits. AID 2314; in the data active = max response mostly above about 13%, no sharp cut-off; inactive = mostly below about 14%; also: read at 38.3 µM for the half of the compounds with a filed dose; 0% is about no effect
# LmPK inh – LmPK (Leishmania mexicana) enzyme inhibition. Q27686. purified LmPK, Kinase-Glo ATP luminescence, 1 h. Potency, µM (top dose mostly 57.5 µM), for the others: top-dose activity change, negative = inhibition, hits mostly inhibitors. 290,000 compounds, 0.37% hits; also: potency is read from the fitted curve at half-maximal effect; % is scaled to controls: 0 for no effect and ±100 for the full control effect
# Target sequence (Q27686 whole entry, looked up): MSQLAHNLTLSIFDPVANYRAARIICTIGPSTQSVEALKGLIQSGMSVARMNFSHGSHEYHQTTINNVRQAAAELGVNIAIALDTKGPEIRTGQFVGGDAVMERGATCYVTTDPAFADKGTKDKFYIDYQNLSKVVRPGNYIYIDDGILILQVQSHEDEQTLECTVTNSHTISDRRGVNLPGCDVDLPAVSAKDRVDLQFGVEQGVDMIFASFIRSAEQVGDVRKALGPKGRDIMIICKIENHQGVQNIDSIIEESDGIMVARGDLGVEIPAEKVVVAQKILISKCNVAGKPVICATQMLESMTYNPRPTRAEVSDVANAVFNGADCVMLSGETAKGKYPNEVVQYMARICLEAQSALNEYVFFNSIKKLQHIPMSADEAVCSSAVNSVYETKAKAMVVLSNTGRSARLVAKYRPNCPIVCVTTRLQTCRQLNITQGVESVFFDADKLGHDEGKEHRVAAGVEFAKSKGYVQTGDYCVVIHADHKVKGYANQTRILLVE
#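 Kinase-Glo luminescence read after 1 h RT reaction of 0.1 nM LmPK with 0.5 mM PEP and 0.1 mM ADP. Activity scaled between uninhibited and enzyme-free controls.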
# Sm TGR block – blocks Schistosoma mansoni thioredoxin glutathione reductase; 360,000 compounds, 3% hits; Q962Y6; Potency, µM (series often up to 114 µM), inactives show at the highest dose activity change, negative = inhibition, actives largely listed as inhibitors; purified TGR, DTNB reduction, TNB absorbance 405 nm; AID 485364; also: potency is read from the fitted curve at half-maximal effect; % is scaled to controls: 0 for no effect and ±100 for the full control effect; nearly all actives have a fitted effect of over 60% in size
#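 Kinetic colorimetric format: TGR-catalysed, NADPH-driven DTNB reduction monitored via TNB absorbance. Enzyme dispensed at 20 nM; compound exposure 15 min at room temperature before reaction start.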
# FBPA Giardia inh – blocks Giardia fructose-bisphosphate aldolase activity. Potency, µM (titrated, usually from 59.6 µM), for the others: at the highest dose activity, negative = inhibition, hits mostly inhibitors. 290,000 compounds, 0.71% hits. purified Giardia FBPA. A8B2U2; also: potency is read from the fitted curve at half-maximal effect; % is scaled to controls: 0 for no effect and ±100 for the full control effect; nearly all actives have a fitted effect of over 55% in size
#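 Giardia FBPA (40 nM reagent) was preincubated 10 min at RT with compound (up to 57.5 uM final), then substrate plus GAPDH/TPI/NAD/arsenate coupling system with diaphorase/resazurin was added; resorufin fluorescence (525/598 nm) was read after 20 min.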
# Shiga toxin inh – Shiga toxin inhibition | inhibition, % at 38.7 µM | Vero cells, Shiga toxin protein synthesis inhibition reporter | 290,000 compounds, 9.2% hits; in the data active = inhibition mostly above about 28%, no sharp cut-off; inactive = mostly below about 43%; also: 0% is about no effect
# Tb PYK inh – T. brucei pyruvate kinase inhibition. Potency, µM (doses to about 76.8 µM), without a hit: top-dose activity, negative = inhibition, usual class: inhibitors. TbPYK enzyme, Kinase-Glo Plus ATP luminescence, 45 min. AID 624173. Q57TT1. 410,000 compounds, 0.12% hits; also: potency is read from the fitted curve at half-maximal effect; % is scaled to controls: 0 for no effect and ±100 for the full control effect; nearly all actives have a fitted effect of over 50% in size
#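 Readout: single end-point luminescence (Kinase-Glo Plus, 10 min). Reaction conditions were TbPYK/substrate plus 130 uM ADP, 45 min at RT, pH 7.2 TEA buffer. No-enzyme wells served as controls, and data were normalized before concentration-response fitting.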
# Active calls of the source: *; i = inactive; ? = inconclusive; nt = not tested or not shown; + = active, no number; [ ] = dose if it differs, or a comment. Unless noted, calls follow the shape of the dose curve; as a rule, active = well fitted curve in the direction sought with a large enough effect; inconclusive = small, poorly fitted or top-dose-only effect, or another doubt; inactive = no such curve, though single readings can be large; an effect the other way counts as inactive or inconclusive.
SMILES,CHX counter,LmPK inh,Sm TGR block,FBPA Giardia inh,Shiga toxin inh,Tb PYK inh
Cc1ccc(-c2cc(C(=O)Nc3cc([N+](=O)[O-])ccc3C)no2)cc1F,nt,nt,-13%,nt,nt,5%
O=C(N/N=C/c1ccccn1)c1cccc(NC(=O)c2ccccc2Cl)c1,11*,-5%,-1%,5%,34*,-11%
COc1ccc(C(=O)[C@H]2[C@H]3C(=O)N(c4ccc(C)cc4)C(=O)[C@H]3C3C=CC=NN32)cc1 (some centres undefined),19*,7%,40µM*,?,32,-1%
COc1ccc(-c2csc(Nc3cccc(C)n3)n2)cc1,38*,-3%,-23%,8%,71*,-3%
CCc1nnc(SCc2nc(-c3ccccc3Cl)oc2C)c2cc3sc(C)cc3n12,nt,nt,-2%,nt,nt,2%
CCCC1=C/C(=C/c2ccc(-c3ccccc3OC)o2)C(=O)O1,2,0%,22µM*,-3%,58,-14%
COC(=O)C1=C(C)NC(=O)/C1=C\c1cc(C)n(-c2cccc(C)c2)c1C,-4,3%,25µM*,?,-4,-14%
O=C(CC1Sc2ccccc2NC1=O)NNc1cc(Cl)ccc1Cl (centres undefined),nt,nt,nt,nt,nt,-4%
c1ccc2c(c1)Nc1cc3ccccc3cc1S2,26*,3%,3%,?,47*,-2%
Cc1ccc2c3c(cccc13)-c1ccccc1C2=O,28*,-2%,8%,1%,14,1%
Cc1cc(N/N=C2\CC(C)CC(C)(C)C2)nc2ccccc12 (centres undefined),35*,2%,12%,-10%,27*,1%
Cc1cc(-c2nc3cccnc3s2)ccc1NS(=O)(=O)c1ccc2c(c1)OCCO2,12,-2%,-4%,18%,29,5%
CC(SCc1ccccc1)C(=O)Nc1ccc(F)cc1 (centres undefined),20,1%,-6%,1%,36,-2%
CN(C)c1ccc(N=Nc2cccc3ccoc23)cc1,56*,-15%,4%,-5%,137*,2%
O=C(NCc1ccco1)c1cccn2c(=O)c3cc4ccccc4cc3nc12,29*,2%,0%,?,6,nt
N=c1oc2cc(O)ccc2cc1C(=O)Nc1ccc(Br)cc1,29*,0%,-13%,2%,41*,-4%
CC(C)CNC(=S)N1CCN(c2nc(-c3ccc(Cl)cc3)cs2)CC1,4,-2%,5%,13%,-5,-8%
Cc1cc(=O)n2nc(N3CCC(C(=O)Nc4ccc(Br)c(C)c4)CC3)sc2n1,nt,nt,-3%,nt,nt,-2%
COc1ccccc1OCCn1cc(C=O)c2ccccc21,-3,-2%,-15%,0%,6,-2%
Cc1ccc(F)cc1-c1cc(C(=O)NCc2cc(C(F)(F)F)cc(C(F)(F)F)c2)[nH]n1,nt,nt,nt,nt,nt,-3%
COc1ccc(OC)c(N/C(C)=C/C(=O)c2ccccc2)c1,91*,0%,1%,-13%,27*,-6%
Cc1ccc(CNC(=O)CNS(=O)(=O)c2cccs2)cc1,nt,nt,-1%,nt,nt,0%
Brc1ccc(Cn2c(-c3cncs3)nc3ccccc32)cc1,33*,0%,-4%,6%,94*,-7%
O=C(Cc1ccccc1)N/N=C/c1cc(Br)cs1,14*,-7%,4%,7%,17,-3%
O=c1c(-c2cc(F)cc(F)c2)nc2cnc(N3CCOCC3)nc2n1C1CC1,nt,nt,nt,3%,nt,4%
SMILES,CHX counter,LmPK inh,Sm TGR block,FBPA Giardia inh,Shiga toxin inh,Tb PYK inh
CCCC(=O)NCc1nc2cccnc2n1Cc1ccc(F)cc1,nt,nt,4%,nt,nt,-5%
CCOc1ccccc1-c1nc(-c2ccc(NC(=O)c3ccc(Br)o3)cc2)no1,44*,-6%,-7%,1%,47,-6%
CCOc1ccccc1Nc1nc(-c2sc(NC(=O)c3ccco3)nc2C)cs1,14,-1%,0%,-2%,27,-1%
Cc1ccc(NC(=O)Nc2cccnc2)cc1Cl,37*,8%,7%,6%,63*,-2%
COc1ccc(CNc2nc3ccc(C)cc3s2)c(OC)c1OC,15*,-8%,7%,8%,41*,3%
COc1cccc(NC(=O)Cn2cnc3c(oc4nc5c(cc43)CCCC5)c2=O)c1,19,-11%,-9%,nt,-7,-3%
CC[C@]1(c2ccccc2)C(=O)N(C(=O)OC)N1C(=O)OC,10,-3%,2.2µM*,-11%,-2,8%
CC(=O)c1ccc(OCC(=O)N2CCCCC2)cc1,nt,nt,nt,nt,nt,1%
Cc1occc1C(=O)Nc1nnc(-c2cccs2)s1,34*,-8%,nt,6%,107*,-9%
Cc1cc2c(cc1Cl)C(c1ccccc1C)CC(=O)O2 (centres undefined),-8,nt,nt,-2%[89.2 µM],i,nt
Cc1cc(C(=O)C(C)Cl)c(C)n1Cc1ccco1 (centres undefined),8,8%,28µM*,1%,-7,-8%
COc1ccc(-n2c(=O)c3ccccc3n(Cc3ccc(F)cc3Cl)c2=O)cc1OC,nt,nt,3%,nt,nt,-1%
CCC(C)(C)n1nnnc1C(c1ccc(O)c(OC)c1)N1CCc2ccccc2C1 (centres undefined),8,4%,0.25µM*,-24%,-3,-48%
COc1ccc(NC(=O)Nc2cccs2)cc1Cl,39*,-1%,-28%,-13%,+,-12%
Cc1ccc(C2=NN(S(C)(=O)=O)C(c3cccs3)C2)cc1 (centres undefined),35*,-24%,-21%,4%,178*,-9%
CCn1c(=O)n(CC2CCC(C(=O)NC(C)C)CC2)c(=O)c2sccc21 (centres undefined),nt,nt,?,nt,nt,-7%
Nc1ncnn1Cc1ccccc1,nt,nt,nt,nt,nt,1%
CCOc1ccccc1NC(=O)c1ccc(C(=O)Nc2ccccc2OCC)cc1,nt,nt,2%,nt,nt,-12%
O=C(CSc1nccn1Cc1ccco1)Nc1ccccc1,32*,-2%,4%,nt,41*,9%
CC(=O)Nc1ccc(NC(=O)c2cccc(S(=O)(=O)N3CCCCCC3)c2)cc1,nt,nt,nt,nt,nt,-3%
FC(F)(F)c1cc(-c2ccco2)nc(NCc2cccs2)n1,-1,5%,20µM*,-2%,-6,-2%
CCCCCOC(=O)c1ccc(Nc2nc(C(=O)OCC)nc3ccccc23)cc1,nt,nt,-1%,nt,nt,5%
CCn1nnc(NC(=O)c2ccc(Br)o2)n1,4,-7%,-5%,1%,27,0%
Cc1[nH]n(-c2nc(-c3cccc([N+](=O)[O-])c3)cs2)c(=O)c1C,37*,0%,-27%,-27%,54*,-10%
Cc1cc(C(=O)OCC(=O)NC2CCCCC2C)c2ccccc2n1 (centres undefined),nt,nt,nt,nt,nt,10%
